Seven molecules from ChEMBL document CHEMBL2218924, “A broad activity screen in support of a chemogenomic map for kinase signalling research and drug discovery” (Biochem J, 2013) can be followed below.

For experiment [1], the target named is T1, cGMP-dependent protein kinase 1 (Homo sapiens) (UniProt Q13976).
T1 sequence (whole entry): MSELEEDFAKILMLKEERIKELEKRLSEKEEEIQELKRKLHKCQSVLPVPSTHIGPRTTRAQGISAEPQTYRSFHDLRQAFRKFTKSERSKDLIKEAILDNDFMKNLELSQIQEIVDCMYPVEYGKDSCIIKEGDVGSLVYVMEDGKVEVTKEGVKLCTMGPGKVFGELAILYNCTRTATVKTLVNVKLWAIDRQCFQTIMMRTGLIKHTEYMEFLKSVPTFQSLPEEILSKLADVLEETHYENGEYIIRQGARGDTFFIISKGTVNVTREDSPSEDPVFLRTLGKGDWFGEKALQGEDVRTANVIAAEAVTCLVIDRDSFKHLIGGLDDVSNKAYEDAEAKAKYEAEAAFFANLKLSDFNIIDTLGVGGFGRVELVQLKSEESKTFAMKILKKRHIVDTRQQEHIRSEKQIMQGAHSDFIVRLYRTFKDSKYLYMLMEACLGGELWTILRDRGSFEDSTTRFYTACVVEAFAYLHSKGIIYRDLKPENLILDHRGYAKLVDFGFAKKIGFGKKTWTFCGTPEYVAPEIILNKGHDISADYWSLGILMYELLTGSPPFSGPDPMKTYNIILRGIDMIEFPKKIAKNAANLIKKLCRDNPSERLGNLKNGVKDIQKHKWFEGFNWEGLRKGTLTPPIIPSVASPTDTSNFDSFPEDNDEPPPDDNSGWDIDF
The conditions noted are these: at 1 µM.

The target in experiment [2] is T1, cGMP-dependent protein kinase 1 (Homo sapiens). The conditions noted are these: at 10 µM.
For experiment [3] the target is unchanged. The conditions noted are these: at 1 µM. The source holds these as a separate data set.
The target is the same in experiment [4]. Conditions: at 10 µM. This is another data set of the same source.
Experiment [5] addresses T2, MAP kinase-activated protein kinase 5 (Homo sapiens) (UniProt Q8IW41).
T2 sequence (whole entry): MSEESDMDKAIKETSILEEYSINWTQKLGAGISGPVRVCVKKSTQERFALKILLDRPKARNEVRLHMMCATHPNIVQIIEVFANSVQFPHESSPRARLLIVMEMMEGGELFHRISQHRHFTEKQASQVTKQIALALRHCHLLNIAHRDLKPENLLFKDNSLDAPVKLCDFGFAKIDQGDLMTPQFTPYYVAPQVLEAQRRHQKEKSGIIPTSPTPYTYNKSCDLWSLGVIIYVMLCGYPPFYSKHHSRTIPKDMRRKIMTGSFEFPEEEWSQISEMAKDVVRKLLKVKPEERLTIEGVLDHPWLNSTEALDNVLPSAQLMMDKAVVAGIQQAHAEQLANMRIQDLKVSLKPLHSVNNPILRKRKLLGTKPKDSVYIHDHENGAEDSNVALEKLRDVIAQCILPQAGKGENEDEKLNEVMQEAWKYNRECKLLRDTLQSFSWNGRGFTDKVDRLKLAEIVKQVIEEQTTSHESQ
Conditions: at 1 µM.

Experiment [6] addresses T2, MAP kinase-activated protein kinase 5 (Homo sapiens). Conditions: at 10 µM.
The target in experiment [7] is Serine/threonine-protein kinase N2 (Homo sapiens) (UniProt Q16513). The conditions noted are these: at 1 µM.
Chain of Serine/threonine-protein kinase N2 (Homo sapiens) (Q16513 whole entry, looked up): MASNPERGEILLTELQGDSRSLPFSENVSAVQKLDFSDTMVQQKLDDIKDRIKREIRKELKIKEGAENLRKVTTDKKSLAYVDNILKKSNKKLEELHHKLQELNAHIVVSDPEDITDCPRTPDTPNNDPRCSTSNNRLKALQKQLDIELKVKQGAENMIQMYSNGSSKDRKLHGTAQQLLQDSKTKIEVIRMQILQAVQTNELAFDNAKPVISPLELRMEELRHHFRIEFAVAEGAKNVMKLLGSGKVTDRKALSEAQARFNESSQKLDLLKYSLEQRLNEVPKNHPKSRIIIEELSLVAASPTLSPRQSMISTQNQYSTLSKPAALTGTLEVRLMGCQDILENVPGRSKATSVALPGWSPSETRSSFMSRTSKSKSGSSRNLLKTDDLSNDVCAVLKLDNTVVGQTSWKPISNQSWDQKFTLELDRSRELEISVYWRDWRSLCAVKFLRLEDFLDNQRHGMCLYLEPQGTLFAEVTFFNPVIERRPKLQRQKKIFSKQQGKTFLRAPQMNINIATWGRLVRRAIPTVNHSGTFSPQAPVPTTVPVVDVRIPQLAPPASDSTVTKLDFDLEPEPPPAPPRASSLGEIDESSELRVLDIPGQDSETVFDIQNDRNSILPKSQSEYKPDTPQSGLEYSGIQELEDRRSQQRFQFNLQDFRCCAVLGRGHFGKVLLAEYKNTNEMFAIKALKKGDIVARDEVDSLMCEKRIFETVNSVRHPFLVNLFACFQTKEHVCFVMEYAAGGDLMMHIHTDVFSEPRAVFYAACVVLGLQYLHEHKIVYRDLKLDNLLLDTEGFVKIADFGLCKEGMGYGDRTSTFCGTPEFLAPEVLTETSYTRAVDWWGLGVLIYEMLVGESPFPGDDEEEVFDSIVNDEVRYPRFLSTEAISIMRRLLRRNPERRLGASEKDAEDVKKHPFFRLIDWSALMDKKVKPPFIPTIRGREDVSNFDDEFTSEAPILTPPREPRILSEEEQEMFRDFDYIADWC
Experiment [8] shares this target. Conditions: at 10 µM.
The target in experiment [9] is Tyrosine-protein kinase FRK (Homo sapiens) (UniProt P42685). Conditions: at 1 µM.
Chain of Tyrosine-protein kinase FRK (Homo sapiens) (P42685 whole entry): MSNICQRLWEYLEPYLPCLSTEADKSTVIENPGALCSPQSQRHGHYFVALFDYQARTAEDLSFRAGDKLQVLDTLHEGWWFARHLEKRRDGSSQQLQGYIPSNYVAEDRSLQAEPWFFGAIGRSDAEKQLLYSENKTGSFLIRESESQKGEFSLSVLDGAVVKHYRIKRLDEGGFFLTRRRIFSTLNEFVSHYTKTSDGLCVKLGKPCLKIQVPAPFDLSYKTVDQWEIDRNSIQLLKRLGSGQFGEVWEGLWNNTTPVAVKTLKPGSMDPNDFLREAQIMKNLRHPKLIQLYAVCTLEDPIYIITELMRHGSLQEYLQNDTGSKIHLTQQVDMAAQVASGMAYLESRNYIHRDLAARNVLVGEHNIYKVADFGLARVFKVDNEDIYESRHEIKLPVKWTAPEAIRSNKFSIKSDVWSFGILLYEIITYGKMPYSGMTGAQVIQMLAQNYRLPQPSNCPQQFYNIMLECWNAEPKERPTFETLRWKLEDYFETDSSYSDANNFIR
Experiment [10] has the same target. Conditions: at 10 µM.
Experiment [11] addresses T3, Phosphorylase b kinase gamma catalytic chain, liver/testis isoform (Homo sapiens) (UniProt P15735).
T3 sequence (whole entry): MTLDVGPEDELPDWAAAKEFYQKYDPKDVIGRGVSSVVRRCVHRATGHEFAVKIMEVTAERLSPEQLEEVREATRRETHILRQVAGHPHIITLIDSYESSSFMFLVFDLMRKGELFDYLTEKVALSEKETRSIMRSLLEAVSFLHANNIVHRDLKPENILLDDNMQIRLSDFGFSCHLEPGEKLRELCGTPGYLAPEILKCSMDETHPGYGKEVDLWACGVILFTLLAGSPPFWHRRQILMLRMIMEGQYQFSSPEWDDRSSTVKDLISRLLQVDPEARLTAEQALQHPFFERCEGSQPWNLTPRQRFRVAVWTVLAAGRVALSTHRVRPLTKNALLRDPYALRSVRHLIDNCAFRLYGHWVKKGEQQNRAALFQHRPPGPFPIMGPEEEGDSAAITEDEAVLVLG
Conditions: at 1 µM.

Experiment [12] addresses T3, Phosphorylase b kinase gamma catalytic chain, liver/testis isoform (Homo sapiens). Conditions: at 10 µM.
Experiment [13] has as its target Serine/threonine-protein kinase pim-1 (Homo sapiens) (UniProt P11309). Conditions: at 1 µM.
The target is the same in experiment [14]. The conditions noted are these: at 10 µM.
Experiment [15] has as its target Serine/threonine-protein kinase pim-2 (Homo sapiens) (UniProt Q9P1W9). Conditions: at 1 µM.
Experiment [16] shares this target. Conditions: at 10 µM.
In experiment [17] the target is Serine/threonine-protein kinase pim-3 (Homo sapiens) (UniProt Q86V86). Conditions: at 1 µM.
The target is the same in experiment [18]. The conditions noted are these: at 10 µM.
Experiment [19] has as its target Serine/threonine-protein kinase PLK1 (Homo sapiens) (UniProt P53350). The conditions noted are these: at 1 µM.
The target is the same in experiment [20]. Conditions: at 10 µM.

Chain of Serine/threonine-protein kinase PLK1 (Homo sapiens) (P53350 whole entry): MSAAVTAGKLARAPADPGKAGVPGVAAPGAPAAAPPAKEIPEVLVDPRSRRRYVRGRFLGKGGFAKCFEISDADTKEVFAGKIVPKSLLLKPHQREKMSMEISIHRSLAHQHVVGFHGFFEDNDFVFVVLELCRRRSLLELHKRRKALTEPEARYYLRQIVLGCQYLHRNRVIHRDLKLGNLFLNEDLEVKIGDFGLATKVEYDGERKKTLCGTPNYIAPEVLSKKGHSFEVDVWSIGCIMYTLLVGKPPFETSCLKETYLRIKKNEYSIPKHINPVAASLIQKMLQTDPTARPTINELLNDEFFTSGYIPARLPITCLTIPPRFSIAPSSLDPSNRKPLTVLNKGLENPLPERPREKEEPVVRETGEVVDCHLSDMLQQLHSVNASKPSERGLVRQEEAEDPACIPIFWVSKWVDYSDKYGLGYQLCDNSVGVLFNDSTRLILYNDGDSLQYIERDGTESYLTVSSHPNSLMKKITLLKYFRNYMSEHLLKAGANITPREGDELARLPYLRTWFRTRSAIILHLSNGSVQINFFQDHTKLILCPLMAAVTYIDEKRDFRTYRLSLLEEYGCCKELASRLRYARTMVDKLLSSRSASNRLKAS
Chain of Serine/threonine-protein kinase pim-1 (Homo sapiens) (P11309 whole entry, looked up): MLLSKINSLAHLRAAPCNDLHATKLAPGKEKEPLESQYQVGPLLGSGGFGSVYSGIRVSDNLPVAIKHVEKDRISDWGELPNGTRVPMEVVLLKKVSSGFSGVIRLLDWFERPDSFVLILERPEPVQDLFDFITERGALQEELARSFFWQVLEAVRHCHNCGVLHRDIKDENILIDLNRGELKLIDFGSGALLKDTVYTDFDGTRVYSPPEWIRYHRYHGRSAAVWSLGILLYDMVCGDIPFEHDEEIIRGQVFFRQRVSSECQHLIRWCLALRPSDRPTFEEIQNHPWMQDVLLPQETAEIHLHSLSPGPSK
Chain of Serine/threonine-protein kinase pim-2 (Homo sapiens) (Q9P1W9 whole entry, looked up): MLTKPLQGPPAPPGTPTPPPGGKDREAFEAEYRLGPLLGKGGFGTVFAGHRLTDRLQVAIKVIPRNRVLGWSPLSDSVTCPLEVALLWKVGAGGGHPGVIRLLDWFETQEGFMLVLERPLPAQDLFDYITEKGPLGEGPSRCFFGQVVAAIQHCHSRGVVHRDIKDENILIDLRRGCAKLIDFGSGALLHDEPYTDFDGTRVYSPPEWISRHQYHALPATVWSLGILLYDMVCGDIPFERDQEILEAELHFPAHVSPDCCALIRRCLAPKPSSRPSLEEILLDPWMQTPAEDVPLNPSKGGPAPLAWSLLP

As to `Oc1ccc(Nc2nc(-c3ccc(Cl)cc3)cs2)cc1`, the residual activity in experiment [1] came out at 100%; in [2], 99%; in [3] it was 113%; in [4], 111%; in [5] it was 115%; in experiment [6], 69%. The residual activity stood at 110% in [7]; 107% in experiment [8]; 104% in experiment [9]; 118% in [10]; 129% in experiment [11]; 130% in experiment [12]. Also, the residual activity turned out to be 77% in [13]; 52% in experiment [14]; 126% in experiment [15]; 82% in experiment [16]; 93% in [17]; 97% in experiment [18]. The residual activity in experiment [19] worked out at 97%; in [20], 90%.
Take `O=C1Nc2ccc(Br)cc2/C1=C\c1cc2c([nH]1)CCCC2`: the residual activity came to 100% in experiment [1]; 99% in experiment [2]; 105% in experiment [3]; 97% in experiment [4]; 82% in experiment [5]; 99% in [6]. Also, the residual activity in [8] was determined as 112%; in experiment [9] it was 102%; in [10], 103%; in [11], 77%; in experiment [12], 78%; in [14], 105%. For the same molecule, the residual activity in [15] was found to be 129%; in experiment [16], 106%; in [17] it was 105%; in experiment [18], 112%; in experiment [19], 82%; in experiment [20], 80%.
Take `O=C1c2ccccc2-[n+]2ccc3c([nH]c4ccccc43)c21`: the residual activity worked out at 94% in experiment [1]; 116% in experiment [2]; 83% in experiment [3]; 75% in [4]; 119% in experiment [5]; 124% in [6]. The residual activity is 86% in [7]; 92% in experiment [8]; 95% in [9]; 92% in experiment [10]; 108% in experiment [11]; 99% in experiment [12]. In addition, the residual activity amounted to 110% in [13]; 91% in experiment [14]; 144% in experiment [15]; 130% in [16]; 81% in [17]; 74% in experiment [18]. Besides, the residual activity in experiment [19] worked out at 75%; in experiment [20] it was 74%.
For `CCN(CC)CCCCN1c2ccccc2Oc2ccc(Cl)cc21`, the residual activity in [1] was 113%; in experiment [2] it was 110%; in experiment [3], 97%; in experiment [4] it was 94%; in experiment [5] it was 96%; in [6], 112%. Besides, the residual activity in [7] is 107%; in experiment [8] it was 124%; in [9], 105%; in experiment [10], 119%; in [11] it was 112%; in [12], 122%. Moreover, the residual activity in [15] is 97%; in experiment [16] it was 125%; in experiment [17], 92%; in experiment [18], 47%; in [19], 109%; in experiment [20], 76%.
`O=C1NC(=O)/C(=C/c2ccc3c(c2)OC(F)(F)O3)S1`: the residual activity in experiment [1] is 105%; in experiment [2], 108%; in experiment [3], 72%; in [4], 52%; in experiment [5] it was 106%; in experiment [6], 37%. Moreover, the residual activity came out at 117% in [7]; 97% in [8]; 101% in experiment [9]; 107% in experiment [10]; 85% in experiment [11]; 94% in [12]. For the same molecule, the residual activity in [13] amounted to 37%; in experiment [14], 5%; in experiment [15], 58%; in [16] it was 10%; in [17], 88%; in experiment [18], 41%. The residual activity in experiment [19] came to 101%; in experiment [20] it was 61%.
On to `COc1cc2ncc(-c3ccccc3)nc2cc1OC`, for which the residual activity in [5] is 125%; in [6] it was 85%; in experiment [9], 90%; in experiment [10] it was 90%; in experiment [13], 81%; in [14], 82%. The residual activity is 127% in [15]; 144% in experiment [16]; 95% in [17]; 99% in experiment [18]; 88% in [19]; 75% in experiment [20].
On to `Cc1cncc2cccc(S(=O)(=O)N3CCCN(C(=O)CN)C[C@H]3C)c12`, for which the residual activity in experiment [1] is 93%; in [2] it was 44%; in [3] it was 74%; in experiment [4], 19%; in [5] it was 82%; in experiment [6], 98%. The residual activity in [7] was 22%; in [8], 7%; in [9], 87%; in experiment [10] it was 70%; in experiment [11], 82%; in experiment [12], 49%. The residual activity turned out to be 100% in [13]; 84% in experiment [14]; 92% in experiment [17]; 86% in experiment [18]; 90% in experiment [19]; 59% in experiment [20].
